Source: PubChem BioAssay (EPA / NIEHS)
Where “and” joins values, the source holds several entries; their conditions need not be identical. Equal entries are not always repeated. Results filed as inconclusive are left out. Calls of active or inactive are those of the source. The calls were made as follows, unless noted: active = hit-call score of the fitted dose curve at least 0.9, where 1 is the maximum; inconclusive = response in the unintended direction; inactive = score below 0.9.

Each compound was assayed against Retinoic acid receptor RXR-alpha (Homo sapiens) (UniProt P19793) (assay: ATG_RXRa_TRANS: Attagene TRANS-FACTORIAL HepG2 Assay for human Retinoid X Receptor alpha (RXRa) (AID 2283012)). Conditions: not given.
Outline: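 Read-out: fluorescent reporter-transcript fragments quantified by capillary electrophoresis after RT-PCR. Transiently transfected HepG2 cells carrying GAL4-UAS reporters and NR-GAL4 chimeras were exposed to chemical for 24 h; activity scored as increase over DMSO.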

Chain of Retinoic acid receptor RXR-alpha (Homo sapiens) (P19793 whole entry, looked up, the tested form may be a part): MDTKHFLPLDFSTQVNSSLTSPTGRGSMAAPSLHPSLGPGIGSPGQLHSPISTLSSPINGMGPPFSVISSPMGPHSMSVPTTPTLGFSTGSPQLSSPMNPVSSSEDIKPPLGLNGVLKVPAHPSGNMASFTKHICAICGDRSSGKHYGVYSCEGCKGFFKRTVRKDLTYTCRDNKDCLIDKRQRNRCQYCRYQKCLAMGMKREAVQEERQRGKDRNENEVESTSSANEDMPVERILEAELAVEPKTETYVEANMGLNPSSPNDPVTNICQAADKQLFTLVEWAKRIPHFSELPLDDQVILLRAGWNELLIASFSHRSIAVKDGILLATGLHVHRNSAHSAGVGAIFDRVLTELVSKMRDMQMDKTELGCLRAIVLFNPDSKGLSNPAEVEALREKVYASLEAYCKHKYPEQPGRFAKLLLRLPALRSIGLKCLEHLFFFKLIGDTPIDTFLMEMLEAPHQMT

Compound	outcome
CCN(Cc1cccc(S(=O)(=O)O)c1)c1ccc(C(=C2C=CC(=[N+](CC)Cc3cccc(S(=O)(=O)O)c3)C=C2)c2ccccc2S(=O)(=O)[O-])cc1	inactive
CC[C@@H]1C[C@H](N(Cc2cc(C(F)(F)F)cc(C(F)(F)F)c2)C(C)=O)c2cc(C(F)(F)F)ccc2N1C(=O)OC(C)C	inactive
CCN(Cc1cccnc1)C(=O)c1cccc(Cl)c1[C@]1(C)C(=O)N(Cc2ccc(OC)cc2OC)c2ccc(Cl)cc21	inactive
Cc1ccc2oc(CN(Cc3ccccc3)C(=O)Nc3c(F)cc(F)cc3F)c(-c3ccc(Cl)cc3)c2c1	inactive
C[C@]12CC[C@@H]3c4ccc(O)cc4CC[C@H]3[C@@H]1CCC2=O	inactive
Cc1cc(F)ccc1-c1cc(N2CC[C@@H](O)[C@H]2CO)ncc1N(C)C(=O)C(C)(C)c1cc(C(F)(F)F)cc(C(F)(F)F)c1	inactive
CCCCCCCCOc1ccc(C(=O)c2ccccc2)c(O)c1	inactive
COc1cccc([C@H](O)C2CCN(CCc3ccc(F)cc3)CC2)c1OC	inactive
CC1(C)NC(=O)N(c2ccc([N+](=O)[O-])c(C(F)(F)F)c2)C1=O	inactive
c1ccc(C[n+]2cccc3ccccc32)cc1	inactive
Cc1oc2c(NC(=O)c3c(Cl)cccc3Cl)cccc2c1C(C)(C)O	inactive

The compounds below were run against human Retinoid X Receptor beta (RXRb), RXRB (gene 6257) (UniProt P28702) (assay: ATG_RXRb_TRANS: Attagene TRANS-FACTORIAL HepG2 Assay for human Retinoid X Receptor beta (RXRb) (AID 2283013)). Conditions: not given.
Outline: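 Read-out: reporter mRNA induction via RT-PCR plus capillary electrophoresis fluorescence, analysed as signal increase relative to DMSO. Cells were human HepG2, transiently transfected with GAL4-UAS reporter constructs and chimeric receptor-Gal4 fusions, dosed for 24 h.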

Chain of human Retinoid X Receptor beta (RXRb), RXRB (gene 6257) (P28702 whole entry, looked up, the tested form may be a part): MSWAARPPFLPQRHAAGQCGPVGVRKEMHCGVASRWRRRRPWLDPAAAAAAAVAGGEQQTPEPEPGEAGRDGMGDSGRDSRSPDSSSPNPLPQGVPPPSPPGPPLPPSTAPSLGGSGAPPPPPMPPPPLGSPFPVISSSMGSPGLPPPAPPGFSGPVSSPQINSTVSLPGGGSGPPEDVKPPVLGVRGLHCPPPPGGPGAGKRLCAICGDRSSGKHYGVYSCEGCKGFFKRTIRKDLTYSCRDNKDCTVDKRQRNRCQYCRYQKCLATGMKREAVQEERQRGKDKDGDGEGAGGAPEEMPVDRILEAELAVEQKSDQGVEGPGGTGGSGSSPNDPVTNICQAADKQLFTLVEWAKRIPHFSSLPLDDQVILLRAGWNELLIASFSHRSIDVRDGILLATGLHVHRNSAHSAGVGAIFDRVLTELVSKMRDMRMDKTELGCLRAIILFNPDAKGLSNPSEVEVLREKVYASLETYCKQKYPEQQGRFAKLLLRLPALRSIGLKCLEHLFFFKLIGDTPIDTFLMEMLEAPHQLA

Compound	outcome	AC50
O=C(Nc1ccc(Cl)cc1)Nc1ccc(Cl)c(Cl)c1	inactive	–
CCCCCCCCCCCC[N+](C)(C)C	inactive	–
O=C=NCCCCCCN=C=O	inactive	–
Cc1occc1C(=O)Nc1ccc(C(=O)N2CCC(F)(F)/C(=C\C(=O)N3CCC(N4CCCCC4)CC3)c3ccccc32)cc1	–	55.2 µM (active)
Cc1cn([C@H]2C[C@H](N=[N+]=[N-])[C@@H](CO)O2)c(=O)[nH]c1=O	inactive	–
Oc1ccc2ccccc2c1	inactive	–
CCCCCCCCCC(=O)O	–	30.2 µM (active) and 68.3 µM (active)
CC(C)(C)c1cc(/C=C2\SC(N)=NC2=O)cc(C(C)(C)C)c1O	inactive	–
CCCCCCCCOC(=O)c1cc(O)c(O)c(O)c1	inactive	–
CC(C)(c1cc(Br)c(O)c(Br)c1)c1cc(Br)c(O)c(Br)c1	inactive	–
CC[C@@H]1C[C@H](N(Cc2cc(C(F)(F)F)cc(C(F)(F)F)c2)C(C)=O)c2cc(C(F)(F)F)ccc2N1C(=O)OC(C)C	inactive	–
Cc1ccc2oc(CN(Cc3ccccc3)C(=O)Nc3c(F)cc(F)cc3F)c(-c3ccc(Cl)cc3)c2c1	inactive	–
Cc1c2ccccc2c(C)c2c1ccc1ccccc12	–	15 µM (active)
CC1=CC(=O)/C(=C(/C)O)C(=O)O1	inactive	–
COCC(C)OCC(C)OCC(C)O (stereo not given)	inactive	–
CCCOC(=O)c1cc(O)c(O)c(O)c1	inactive	–
CC1(C)NC(=O)N(c2ccc([N+](=O)[O-])c(C(F)(F)F)c2)C1=O	inactive	–
c1ccc(C[n+]2cccc3ccccc32)cc1	inactive	–

The compounds below were run against human Thyroid Receptor alpha (THRa1), THRA (gene 7067) (UniProt P10827) (assay: ATG_THRa1_TRANS: Attagene TRANS-FACTORIAL HepG2 Assay for human Thyroid Receptor alpha (THRa1) (AID 2283014)). Conditions: not given.
Outline: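 HepG2 cells transiently transfected with multiplexed GAL4-UAS reporter units for exogenous chimeric THRa1-Gal4; reporter mRNA measured 24 h after dosing by RT-PCR, 6-FAM labelling, HpaI digestion and capillary electrophoresis. Gain-of-signal fitted versus DMSO baseline.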

Chain of human Thyroid Receptor alpha (THRa1), THRA (gene 7067) (P10827 whole entry, looked up, the tested form may be a part): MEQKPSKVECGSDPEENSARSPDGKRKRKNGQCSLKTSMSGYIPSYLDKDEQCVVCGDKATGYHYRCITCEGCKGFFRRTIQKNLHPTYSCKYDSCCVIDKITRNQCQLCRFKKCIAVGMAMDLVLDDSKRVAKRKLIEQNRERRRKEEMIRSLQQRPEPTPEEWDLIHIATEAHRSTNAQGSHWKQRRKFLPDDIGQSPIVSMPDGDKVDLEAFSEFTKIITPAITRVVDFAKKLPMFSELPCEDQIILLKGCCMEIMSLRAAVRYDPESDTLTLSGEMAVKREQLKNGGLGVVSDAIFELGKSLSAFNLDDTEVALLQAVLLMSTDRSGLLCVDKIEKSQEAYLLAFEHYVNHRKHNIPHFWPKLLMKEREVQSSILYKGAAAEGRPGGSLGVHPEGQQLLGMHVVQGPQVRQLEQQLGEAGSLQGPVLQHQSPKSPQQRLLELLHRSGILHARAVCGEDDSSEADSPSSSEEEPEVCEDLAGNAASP

Compound	outcome	AC50
O=C(Nc1ccc(Cl)cc1)Nc1ccc(Cl)c(Cl)c1	inactive	–
CCCCCCCCCCCC[N+](C)(C)C	inactive	–
CN(C)C(=O)C1(N2CCCCC2)CCN(CC[C@@]2(c3ccc(Cl)c(Cl)c3)CN(C(=O)c3ccccc3)CCO2)CC1	inactive	–
CCCCOC(=O)CC(CC(=O)OCCCC)(OC(C)=O)C(=O)OCCCC	inactive	–
Cc1occc1C(=O)Nc1ccc(C(=O)N2CCC(F)(F)/C(=C\C(=O)N3CCC(N4CCCCC4)CC3)c3ccccc32)cc1	–	53.8 µM (active)
CN(C)c1ccc(C(=C2C=CC(=[N+](C)C)C=C2)c2ccc(N(C)C)cc2)cc1	inactive	–
c1ccc2n[nH]nc2c1	inactive	–
CCCCCCCCOC(=O)c1cc(O)c(O)c(O)c1	inactive	–
CC(C)(c1cc(Br)c(O)c(Br)c1)c1cc(Br)c(O)c(Br)c1	inactive	–
CCN(Cc1cccc(S(=O)(=O)O)c1)c1ccc(C(=C2C=CC(=[N+](CC)Cc3cccc(S(=O)(=O)O)c3)C=C2)c2ccccc2S(=O)(=O)[O-])cc1	inactive	–
Cc1ccc2oc(CN(Cc3ccccc3)C(=O)Nc3c(F)cc(F)cc3F)c(-c3ccc(Cl)cc3)c2c1	inactive	–
CC1=CC(=O)/C(=C(/C)O)C(=O)O1	inactive	–
CCCCCCCCOc1ccc(C(=O)c2ccccc2)c(O)c1	inactive	–
COCC(C)OCC(C)OCC(C)O (stereo not given)	inactive	–
CCCOC(=O)c1cc(O)c(O)c(O)c1	inactive	–
CC1(C)NC(=O)N(c2ccc([N+](=O)[O-])c(C(F)(F)F)c2)C1=O	inactive	–
c1ccc(C[n+]2cccc3ccccc32)cc1	inactive	–
Cc1oc2c(NC(=O)c3c(Cl)cccc3Cl)cccc2c1C(C)(C)O	inactive	–

What follows are compounds tested on E-selectin (Homo sapiens) (UniProt P16581) (assay: BSK_3C_Eselectin: BioMAP Diversity Plus: 3C Assay for Eselectin Biomarker Activity (AID 2283015; active = hit-call score of the fitted dose curve at least 0.9, where 1 is the maximum; inactive = score below 0.9;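 as to outcome: cell surface E-selectin protein quantified by ELISA 24 h after dosing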)). Conditions: primary human endothelial cells (HUVEC); actives raise or lower the signal.
Outline: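 Primary human umbilical vein endothelial cells (3C system) were dosed with chemical and cell-surface E-selectin measured by ELISA 24 h later. Bidirectional curve fitting used DMSO as negative control and baseline.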

Chain of E-selectin (Homo sapiens) (P16581 whole entry, looked up): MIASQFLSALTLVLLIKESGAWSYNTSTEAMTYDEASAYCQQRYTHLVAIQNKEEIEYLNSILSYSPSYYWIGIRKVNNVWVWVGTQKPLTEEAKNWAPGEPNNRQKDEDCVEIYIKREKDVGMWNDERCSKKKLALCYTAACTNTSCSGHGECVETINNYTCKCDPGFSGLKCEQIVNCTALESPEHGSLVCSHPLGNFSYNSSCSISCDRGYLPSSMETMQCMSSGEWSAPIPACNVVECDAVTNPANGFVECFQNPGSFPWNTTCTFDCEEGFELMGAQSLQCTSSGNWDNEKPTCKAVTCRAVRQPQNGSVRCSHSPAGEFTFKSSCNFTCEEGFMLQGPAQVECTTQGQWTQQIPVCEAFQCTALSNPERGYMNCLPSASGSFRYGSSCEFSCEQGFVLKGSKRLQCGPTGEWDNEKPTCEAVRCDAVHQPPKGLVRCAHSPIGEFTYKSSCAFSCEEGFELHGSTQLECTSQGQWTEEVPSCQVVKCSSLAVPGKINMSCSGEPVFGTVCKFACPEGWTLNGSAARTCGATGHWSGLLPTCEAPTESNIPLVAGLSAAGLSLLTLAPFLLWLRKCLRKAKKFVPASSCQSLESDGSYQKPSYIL

Compound	AC50	outcome
NC(=O)c1nc(-c2cccc(-c3cc(F)ccc3OCC(F)(F)C(F)(F)F)c2)n[nH]1	34.9 µM (active)	–
O=C(Nc1ccc(Cl)cc1)Nc1ccc(Cl)c(Cl)c1	–	inactive
CCCCCCCCCCCC[N+](C)(C)C	1.98 µM (active)	–
CC[C@H](NC(=O)c1cc(F)ccc1NS(=O)(=O)c1cccc2cccnc12)c1ccccc1	–	inactive
O=C=NCCCCCCN=C=O	–	inactive
CN(C)C(=O)C1(N2CCCCC2)CCN(CC[C@@]2(c3ccc(Cl)c(Cl)c3)CN(C(=O)c3ccccc3)CCO2)CC1	29.8 µM (active)	–
CCCCOC(=O)CC(CC(=O)OCCCC)(OC(C)=O)C(=O)OCCCC	–	inactive
Clc1ccccc1C(c1ccccc1)(c1ccccc1)n1ccnc1	30.8 µM (active)	–
Cc1occc1C(=O)Nc1ccc(C(=O)N2CCC(F)(F)/C(=C\C(=O)N3CCC(N4CCCCC4)CC3)c3ccccc32)cc1	–	inactive
Cc1cn([C@H]2C[C@H](N=[N+]=[N-])[C@@H](CO)O2)c(=O)[nH]c1=O	–	inactive
Oc1ccc2ccccc2c1	–	inactive
COc1ccc2cc(S(=O)(=O)N[C@H](CC(=O)N[C@H](Cc3ccc(CN4[C@H](C)CCC[C@@H]4C)cc3)C(=O)N(C)C(C)C)c3ccc4c(c3)OCO4)ccc2c1	–	inactive
CCCCCCCCCC(=O)O	–	inactive
CC(C)(C)c1csc(-c2cc3cc(OCc4ccccc4CC(=O)O)ccc3o2)n1	–	inactive
CC(C)(C)c1cc(/C=C2\SC(N)=NC2=O)cc(C(C)(C)C)c1O	29.3 µM (active)	–
CCOC(=O)O[C@H](C)OC(=O)c1ccc2c(c1)cc(C(=O)NC1CCN(C(C)C)CC1)n2Cc1cc(-c2ccc(Cl)s2)on1	7.05 µM (active)	–
CN(C)c1ccc(C(=C2C=CC(=[N+](C)C)C=C2)c2ccc(N(C)C)cc2)cc1	0.815 µM (active)	–
O=c1ccc2ccccc2o1	–	inactive
c1ccc2n[nH]nc2c1	–	inactive

Compound	AC50	outcome
CCCCCCCCOC(=O)c1cc(O)c(O)c(O)c1	38.8 µM (active)	–
CC(C)(c1cc(Br)c(O)c(Br)c1)c1cc(Br)c(O)c(Br)c1	29 µM (active)	–
CCN(Cc1cccc(S(=O)(=O)O)c1)c1ccc(C(=C2C=CC(=[N+](CC)Cc3cccc(S(=O)(=O)O)c3)C=C2)c2ccccc2S(=O)(=O)[O-])cc1	–	inactive
CC[C@@H]1C[C@H](N(Cc2cc(C(F)(F)F)cc(C(F)(F)F)c2)C(C)=O)c2cc(C(F)(F)F)ccc2N1C(=O)OC(C)C	–	inactive
CCN(Cc1cccnc1)C(=O)c1cccc(Cl)c1[C@]1(C)C(=O)N(Cc2ccc(OC)cc2OC)c2ccc(Cl)cc21	6.76 µM (active)	–
Cc1ccc2oc(CN(Cc3ccccc3)C(=O)Nc3c(F)cc(F)cc3F)c(-c3ccc(Cl)cc3)c2c1	–	inactive
C[C@]12CC[C@@H]3c4ccc(O)cc4CC[C@H]3[C@@H]1CCC2=O	–	inactive
Cc1cc(F)ccc1-c1cc(N2CC[C@@H](O)[C@H]2CO)ncc1N(C)C(=O)C(C)(C)c1cc(C(F)(F)F)cc(C(F)(F)F)c1	10.9 µM (active)	–
Cc1c2ccccc2c(C)c2c1ccc1ccccc12	–	inactive
CCN(CC)C(=O)c1cc(S(=O)(=O)Cc2ccccc2)c(N2CCC(c3ccccc3)CC2)cc1N(CC)CCN(C)C	27.2 µM (active)	–
CC1=CC(=O)/C(=C(/C)O)C(=O)O1	–	inactive
CCCCCCCCOc1ccc(C(=O)c2ccccc2)c(O)c1	–	inactive
CN1C(=O)N(c2ccccc2Br)Cc2cnc(Nc3ccc4c(c3)OCC(CO)O4)nc21 (stereo not given)	15.2 µM (active)	–
COCC(C)OCC(C)OCC(C)O (stereo not given)	–	inactive
CCCOC(=O)c1cc(O)c(O)c(O)c1	–	inactive
COc1cccc([C@H](O)C2CCN(CCc3ccc(F)cc3)CC2)c1OC	–	inactive
CC1(C)NC(=O)N(c2ccc([N+](=O)[O-])c(C(F)(F)F)c2)C1=O	–	inactive
c1ccc(C[n+]2cccc3ccccc32)cc1	–	inactive
Cc1oc2c(NC(=O)c3c(Cl)cccc3Cl)cccc2c1C(C)(C)O	13 µM (active)	–
